JMJD2A Tudor inh: qHTS Assay for Inhibitors of JMJD2A-Tudor Domain; AlphaScreen JMJD2A-Tudor / H3K4me3 peptide binding; AID 504339, 2011; Lysine-specific demethylase 4A (Homo sapiens), O75164; 4.4% of 390,000 active; Potency, µM (top dose mostly 114 µM), actives largely listed as inhibitors; further: nearly all actives have a fitted effect of over 50% in size
Target sequence (O75164 whole entry, looked up, the tested form may be a part): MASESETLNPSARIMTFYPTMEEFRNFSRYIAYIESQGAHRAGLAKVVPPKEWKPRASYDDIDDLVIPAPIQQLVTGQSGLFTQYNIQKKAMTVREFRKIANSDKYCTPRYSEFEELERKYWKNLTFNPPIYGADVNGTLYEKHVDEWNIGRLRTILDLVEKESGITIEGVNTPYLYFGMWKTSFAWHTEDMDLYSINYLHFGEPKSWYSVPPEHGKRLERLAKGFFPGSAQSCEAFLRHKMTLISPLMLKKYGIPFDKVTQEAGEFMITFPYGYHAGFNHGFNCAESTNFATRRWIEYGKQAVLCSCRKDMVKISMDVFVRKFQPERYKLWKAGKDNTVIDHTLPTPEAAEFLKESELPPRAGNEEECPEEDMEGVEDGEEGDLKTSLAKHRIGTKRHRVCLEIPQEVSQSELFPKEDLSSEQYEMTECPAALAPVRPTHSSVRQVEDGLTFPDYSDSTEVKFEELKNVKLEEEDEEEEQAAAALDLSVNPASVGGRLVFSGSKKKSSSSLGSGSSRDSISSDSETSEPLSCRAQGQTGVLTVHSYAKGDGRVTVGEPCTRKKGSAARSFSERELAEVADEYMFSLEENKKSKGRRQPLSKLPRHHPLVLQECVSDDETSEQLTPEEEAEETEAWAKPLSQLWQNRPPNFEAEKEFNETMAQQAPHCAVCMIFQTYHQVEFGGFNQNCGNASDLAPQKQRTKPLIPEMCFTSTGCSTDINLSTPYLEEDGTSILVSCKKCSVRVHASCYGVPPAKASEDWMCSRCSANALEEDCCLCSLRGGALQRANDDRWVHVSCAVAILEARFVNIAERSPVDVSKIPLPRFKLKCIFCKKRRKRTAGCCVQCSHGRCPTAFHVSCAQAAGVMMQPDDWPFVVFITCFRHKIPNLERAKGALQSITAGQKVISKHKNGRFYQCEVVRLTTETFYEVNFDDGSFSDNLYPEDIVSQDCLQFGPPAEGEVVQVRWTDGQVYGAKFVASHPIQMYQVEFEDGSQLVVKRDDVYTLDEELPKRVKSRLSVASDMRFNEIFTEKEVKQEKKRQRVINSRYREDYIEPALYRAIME
HP1b binding inh: HTS for Inhibitors of HP1-beta Chromodomain Interactions with Methylated Histone Tails; Potency, µM (top dose mostly 114 µM), actives largely listed as inhibitors; AID 540317, 2011; Chromobox protein homolog 1 (Homo sapiens), P83916; AlphaScreen HP1-beta / biotin-H3K9me3 peptide binding; 0.56% of 390,000 active; further: nearly all actives have a fitted effect of over 70% in size
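Compound inhibition of the preformed complex between 50 nM HP1-beta and 50 nM biotinylated H3K9me3 peptide was read by AlphaScreen. Buffer was PBS pH 7.4 with 0.01% Tween-20. Incubations ran 30 min at room temperature, with 10 ug/mL donor/acceptor beads.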
PLK1 PBD block: qHTS for Inhibitors of PLK1-PDB (polo-like kinase 1 - polo-box domain): Primary Screen; Potency, µM, hits mostly inhibitors; 2.8% of 360,000 active; AID 720504, 2013; Plk1 PBD binding of FITC phosphopeptide, fluorescence polarization; further: series mostly up to about 57 µM; nearly all actives have a fitted effect of over 65% in size
PI5P4Ka inh: qHTS for Inhibitors of phosphatidylinositol 5-phosphate 4-kinase (PI5P4K) | Phosphatidylinositol 5-phosphate 4-kinase type-2 alpha (Homo sapiens), P48426 | PI5P4Kalpha enzyme, ADP-Glo luminescence, 60 min; stronger effect = lower value | max response, % | 1.2% of 330,000 active | AID 652105, 2013; active means max response of -50% or lower; inconclusive means between -30% and -50%; inactive means -30% or higher; further: value at the top dose of about 77 µM
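ADP-Glo luminescence end-point after a 60 min room-temperature kinase reaction. PI5P4Kalpha and substrate in HEPES pH 7.4 buffer with EGTA, 0.1% CHAPS and 5% DMSO; ATP at 5 microM final.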
GCN5L2 inh: qHTS Assay for Inhibitors of GCN5L2; Histone acetyltransferase KAT2A (Homo sapiens), Q92830; GCN5L2 HAT assay, ThioGlo1 CoA-SH fluorescence; Potency, µM (top dose mostly 58.9 µM), actives largely listed as inhibitors; 0.21% of 390,000 active; AID 504327, 2011
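Titration-based screen in which CoA formation is detected via maleimide probe ThioGlo1 (50uM) turning fluorescent on thiol reaction; substrates H3(1-25) 75uM and acetyl-CoA 70uM, GCN5L2 20nM, 20 min incubation at room temperature.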
BAZ2B block: qHTS Assay for Inhibitors of BAZ2B; Bromodomain adjacent to zinc finger domain protein 2B (Homo sapiens), Q9UIF8; Potency, µM (series often up to 114 µM), usual class: inhibitors; AID 504333, 2011; 4.4% of 360,000 active; AlphaScreen BAZ2B-H3K14Ac peptide displacement; further: nearly all actives have a fitted effect of over 60% in size
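AlphaScreen luminescence quantifies BAZ2B engagement of H3K14Ac peptide; the protein and biotinylated peptide are both at 50 nM final, buffer PBS pH 7.4 with 0.01% Tween-20, all steps at room temperature.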
Hits are given with their value; [ ] = remark or other dose. Rows were chosen to be rich in hits. Some 7% of all compounds tested hit in one or more screens of this group. Unless noted, the call rests on the fitted dose curve; in most records, active means well fitted curve in the direction sought with a large enough effect; inconclusive means small, poorly fitted or top-dose-only effect, or another doubt; inactive means no such curve, though single readings can be large; an effect the other way counts as inactive or inconclusive.

`Cc1cc(/C=C(/C#N)c2nc3ccccc3[nH]2)c(C)n1-c1cccc([N+](=O)[O-])c1` gave JMJD2A Tudor inh 89µM, HP1b binding inh inactive, PLK1 PBD block inactive, PI5P4Ka inh inactive, GCN5L2 inh inactive[0.501 µM] and BAZ2B block inconclusive.
O=C(O)Cn1cc(C(=S)N2CCOCC2)c2ccccc21 was read as JMJD2A Tudor inh inactive, HP1b binding inh inactive, PLK1 PBD block 23.8µM, GCN5L2 inh inactive and BAZ2B block inactive.
`Fc1ccc(N2CCN(Cc3cnc(Cl)s3)CC2)cc1` gave JMJD2A Tudor inh inactive, HP1b binding inh inactive, PLK1 PBD block inactive, PI5P4Ka inh inactive, GCN5L2 inh inactive and BAZ2B block inactive.
Screening O=C(NCCSc1ccc(Br)cc1)c1ccccc1 returned JMJD2A Tudor inh inconclusive, HP1b binding inh inactive, PLK1 PBD block 27µM, PI5P4Ka inh inactive, GCN5L2 inh inactive and BAZ2B block inactive.
For CCNc1nc(SCC(=O)Nc2ccccc2)nc(N2CCOCC2)n1 the results were JMJD2A Tudor inh inactive, HP1b binding inh inactive, PLK1 PBD block inactive, PI5P4Ka inh inactive, GCN5L2 inh inactive and BAZ2B block inactive.
Screening O=S(=O)(Nc1nc2ccc(S(=O)(=O)N3CCCC3)cc2s1)c1ccc(F)cc1 returned JMJD2A Tudor inh inactive, HP1b binding inh inactive, PLK1 PBD block 16.8µM, GCN5L2 inh inactive and BAZ2B block inconclusive.
Screening CNC[C@@H]1Oc2ccc(NC(=O)Nc3c(C)noc3C)cc2CC(=O)N([C@H](C)CO)C[C@H]1C returned JMJD2A Tudor inh inactive, HP1b binding inh inactive, PLK1 PBD block inactive, PI5P4Ka inh inactive and GCN5L2 inh inactive.
Screening Cc1cc(C(=O)CSc2n[nH]c(N)n2)c(C)n1-c1cccc(F)c1 returned JMJD2A Tudor inh inconclusive, HP1b binding inh inactive, PLK1 PBD block inactive, GCN5L2 inh inactive and BAZ2B block 50µM.
For Cc1ccc2ccc(C(Nc3ccccn3)c3ccccc3)c(O)c2n1 (configuration not stated) the results were JMJD2A Tudor inh inconclusive, HP1b binding inh inactive, PLK1 PBD block inconclusive, PI5P4Ka inh inactive, GCN5L2 inh inactive and BAZ2B block inconclusive.
For Cc1c(C)c(C)c(S(=O)(=O)NCCC(=O)N2CCN(Cc3ccc(C#N)cc3)CC2)c(C)c1C the results were JMJD2A Tudor inh inactive, HP1b binding inh inactive, PLK1 PBD block inactive, PI5P4Ka inh inactive, GCN5L2 inh inactive and BAZ2B block inactive.
Screening O=C(CSc1ccsc1[N+](=O)[O-])N1CCN(c2ccccn2)CC1 returned JMJD2A Tudor inh inconclusive, HP1b binding inh inactive, PLK1 PBD block inconclusive, PI5P4Ka inh -51, GCN5L2 inh inactive and BAZ2B block inconclusive.
`O=[N+]([O-])c1ccc(-n2nnnc2-c2ccccc2)c([N+](=O)[O-])c1` gave JMJD2A Tudor inh inconclusive, HP1b binding inh inactive, PLK1 PBD block inactive, PI5P4Ka inh inactive, GCN5L2 inh inactive and BAZ2B block inactive.
Screening CCC(C)NCc1ccc(C(=O)OC)o1 (configuration not stated) returned JMJD2A Tudor inh inconclusive, HP1b binding inh inconclusive, PLK1 PBD block 23.8µM, PI5P4Ka inh inactive, GCN5L2 inh inactive and BAZ2B block inactive.
For Cn1c(SCC(=O)c2ccccc2)nnc1-c1ccncc1 the results were JMJD2A Tudor inh inactive, HP1b binding inh inactive, PLK1 PBD block inactive, PI5P4Ka inh inactive, GCN5L2 inh inactive and BAZ2B block inactive.
For CC1CCN(C(=O)c2c(NC(=O)c3ccccc3Cl)sc3c2CCC(C(C)(C)C)C3)CC1 (configuration not stated) the results were JMJD2A Tudor inh inactive, HP1b binding inh inactive, GCN5L2 inh inactive and BAZ2B block inconclusive.
For CCc1ccc(OCC(=O)OCC(=O)c2ccc3c(c2)NC(=O)CO3)cc1 the results were JMJD2A Tudor inh inactive, HP1b binding inh inactive, PLK1 PBD block inactive, GCN5L2 inh inactive and BAZ2B block inactive.
`COC(=O)C(CCC(=O)CN1C(=O)c2ccccc2C1=O)N1C(=O)c2ccccc2C1=O` (configuration not stated) gave PLK1 PBD block inactive and PI5P4Ka inh inactive.
`CN1c2cccc3cccc(c23)N(C)C1c1cccs1` gave JMJD2A Tudor inh inactive, HP1b binding inh inconclusive, PLK1 PBD block inactive, PI5P4Ka inh inactive, GCN5L2 inh inactive and BAZ2B block inconclusive.
For CCCn1c(SCC(=O)NC2CCCCC2)nnc1-c1ccncc1 the results were JMJD2A Tudor inh inactive[11.4 µM], HP1b binding inh inactive, PLK1 PBD block 23.8µM, PI5P4Ka inh inactive, GCN5L2 inh inactive and BAZ2B block inactive.
O=C(CNCC1CCCCC1)Nc1ccc(OC(F)(F)F)cc1 was read as JMJD2A Tudor inh 3.5µM, HP1b binding inh inactive, PLK1 PBD block inactive, PI5P4Ka inh inactive, GCN5L2 inh inactive and BAZ2B block 50µM.
`COc1ccc(OC)c(NC(=O)CCc2c(C)nn(-c3ccc(N4CCCC4)nn3)c2C)c1` gave JMJD2A Tudor inh inconclusive, HP1b binding inh inactive, GCN5L2 inh inactive and BAZ2B block inconclusive.
Screening Cc1ccc(C)c(N2CCN(C(=O)c3cc4ccc5cccnc5c4[nH]3)CC2)c1 returned JMJD2A Tudor inh inconclusive, HP1b binding inh inactive, GCN5L2 inh inactive and BAZ2B block inactive.
CC(C)C1=Nc2cccc3cccc(c23)N1 was read as JMJD2A Tudor inh inactive, HP1b binding inh inactive, PLK1 PBD block 9.5µM, PI5P4Ka inh inactive, GCN5L2 inh inactive and BAZ2B block inconclusive.
CCOC(=O)/C(=C\c1cccc(O)c1)c1nc2sc(C)c(C)c2c(=O)[nH]1 was read as JMJD2A Tudor inh 56µM, HP1b binding inh 28µM, PLK1 PBD block 4.7µM, PI5P4Ka inh inconclusive, GCN5L2 inh inactive and BAZ2B block inactive.
For CC(=O)NCCc1nc2ccccc2n1CCOc1ccccc1 the results were JMJD2A Tudor inh inactive[11.4 µM], HP1b binding inh inactive, PLK1 PBD block 23.8µM, PI5P4Ka inh inactive, GCN5L2 inh inactive and BAZ2B block inactive.
`O=C(N/N=C/c1cc([N+](=O)[O-])ccc1O)C(O)(c1ccccc1)c1ccccc1` gave JMJD2A Tudor inh 79µM, HP1b binding inh inactive, PLK1 PBD block inactive, PI5P4Ka inh inactive, GCN5L2 inh inconclusive and BAZ2B block inconclusive.
Screening CCN1C(=O)C(CC(=O)Nc2ccc(OC)cc2)N(CCCN2CCN(c3ccc(OC)cc3)CC2)C1=S (configuration not stated) returned JMJD2A Tudor inh 50.1µM, HP1b binding inh inactive, PLK1 PBD block inactive, PI5P4Ka inh inactive, GCN5L2 inh inactive and BAZ2B block 31.6µM.
`COc1ccc(CN2C(=O)c3cccnc3C2=O)cc1S(=O)(=O)N(C)c1cccc(C)c1` gave JMJD2A Tudor inh inconclusive, HP1b binding inh inactive, PLK1 PBD block 24µM, PI5P4Ka inh inactive, GCN5L2 inh inactive and BAZ2B block inconclusive.

From PubChem BioAssay
